# Source: PubChem BioAssay
# CtBP-E1A blk = qHTS Assay for Inhibitors of the CtBP/E1A Interaction. CtBP / adenovirus E1A interaction (AlphaScreen). AlphaScreen GST-E1A/His-CtBP binding, 1536-well; hits give low values. activity change, % (no concentration beside the values). 0.49% of 340,000 active. AID 651724, 2012; in the data active = activity change below about -65%; inconclusive = mostly about -30% to -63%
#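 Protein mix (5X: 125 nM each GST-E1A, His-CtBP) was incubated with pinned compound 2 h at 37 deg C in dark, in 50 mM Tris pH 8.0 buffer with 300 mM NaCl. Glutathione donor and nickel acceptor beads followed; AlphaScreen signal read after 1 h.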
# Six1-Eya2 blk = qHTS Assay for Inhibitors of the Six1/Eya2 Interaction. Homeobox protein SIX1 (Homo sapiens) + Protein phosphatase EYA2 (Homo sapiens), …. AlphaScreen GST-Six1/His-Eya2 binding, biochemical; hits give low values. activity change, % (no concentration beside the values). 0.56% of 360,000 active. AID 651725, 2012; in the data active = activity change below about -65%; inconclusive = mostly about -30% to -63%
#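 AlphaScreen luminescence read after one hour at 37 °C in darkness. Pin-transferred compounds met GST-Six1 and His-Eya2 protein (5X stock 250 nM/500 nM) plus glutathione donor and Ni-chelate acceptor beads (5X, 50 ug/mL).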
# JMJD2A Tudor inh = qHTS Assay for Inhibitors of JMJD2A-Tudor Domain; Lysine-specific demethylase 4A (Homo sapiens), O75164; AlphaScreen JMJD2A-Tudor / H3K4me3 peptide binding; Potency, µM (titrated, usually from 114 µM), usual class: inhibitors; 4.4% of 390,000 active; also: nearly all actives have a fitted effect of over 50% in size
# HP1b binding inh = HTS for Inhibitors of HP1-beta Chromodomain Interactions with Methylated Histone Tails; Chromobox protein homolog 1 (Homo sapiens), P83916; AlphaScreen HP1-beta / biotin-H3K9me3 peptide binding; Potency, µM (titrated, usually from 114 µM), actives largely listed as inhibitors; 0.56% of 390,000 active; also: nearly all actives have a fitted effect of over 70% in size
#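 Compound inhibition of the preformed complex between 50 nM HP1-beta and 50 nM biotinylated H3K9me3 peptide was read by AlphaScreen. Buffer was PBS pH 7.4 with 0.01% Tween-20. Incubations ran 30 min at room temperature, with 10 ug/mL donor/acceptor beads.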
# BAZ2B inh = qHTS Assay for Inhibitors of BAZ2B | Potency, µM (highest dose often 114 µM), usual class: inhibitors | 4.4% of 360,000 active | AlphaScreen BAZ2B-H3K14Ac peptide displacement | Bromodomain adjacent to zinc finger domain protein 2B (Homo sapiens), Q9UIF8; also: nearly all actives have a fitted effect of over 60% in size
#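 Complex of BAZ2B and biotin-H3K14Ac (50 nM apiece) forms over 30 min at RT, then faces library compounds up to 110 uM for another 30 min; AlphaScreen beads added, 20 min dark incubation, luminescence read.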
# G9a block = qHTS Assay for Inhibitors of Histone Lysine Methyltransferase G9a. AID 504332, 2011. Potency, µM (top dose mostly 102 µM), most hits filed as inhibitors. G9a H3K9 monomethylation, AlphaScreen, 2 h. 8.8% of 350,000 active. Histone-lysine N-methyltransferase EHMT2 (Homo sapiens), Q96KQ7; also: nearly all actives have a fitted effect of over 75% in size
#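 Quantitative HTS format: methyltransferase activity on a biotin-tagged H3K9 peptide is measured by AlphaScreen, using a rabbit anti-monomethyl-H3K9 antibody with streptavidin donor and anti-IgG acceptor beads. Final levels are 20 nM enzyme, 500 nM peptide, 20 uM SAM; 2 h RT.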
# Hits are given with their value; – = inactive; ? = inconclusive; · = no result given; [ ] = dose if it differs, or a comment. This is a sample that favours compounds with a hit; in the whole collection about 10% have one here. Unless noted, calls follow the shape of the dose curve; as a rule, active = well fitted inhibition curve with a large enough effect; inconclusive = small, poorly fitted or top-dose-only effect; inactive = no such curve, though single readings can be large or run the other way.
SMILES,CtBP-E1A blk,Six1-Eya2 blk,JMJD2A Tudor inh,HP1b binding inh,BAZ2B inh,G9a block
Cc1cc(N=Nc2c(O)c3ccccc3[nH]c2=O)ccc1N=Nc1ccc(C(=O)N(C)C)cc1,·,–,?,–,?,79µM
COc1ccc(NC2c3ncccc3C(=O)N2Cc2ccccc2)c(OC)c1 (centres undefined),–,–,25µM,–,?,13µM
Cc1ccccc1COC(=O)c1ccc(-c2nnn(Cc3ccccc3F)n2)cc1,·,·,–,–,–,–
COc1ccc(S(=O)(=O)NCC(c2ccco2)N2CCc3ccccc32)cc1 (centres undefined),–,–,?,?,?,?
C=CCn1c(NC(=O)c2ccc(Br)o2)c(C(=O)OCC)sc1=S,–,–,89.1µM,–,–,3.16µM
COC(=O)c1ccc(/C=N/N2CCN(Cc3ccc(C)cc3C)CC2)cc1,–,–,?,–,40µM,?
Cc1cccc(S(=O)Cc2ccc(C(=O)NC3CCCCCC3)o2)c1 (centres undefined),·,·,–,–,–,–
NC(=O)C1CCN(c2oc(-c3ccccc3F)nc2S(=O)(=O)c2ccc(Cl)cc2)CC1,–,–,–,–,–,?
COc1ccc(C(=O)Nc2ccccc2C(=O)OCc2cc(=O)n3nc(C4CC4)sc3n2)cc1,·,·,–,–,–,–
O=C1C=CC(=O)N1c1ccc(I)cc1Cl,·,·,·,·,–,–[12.7 µM]
CC1CCN(S(=O)(=O)c2ccc(NC(=O)CN3CCOCC3)cc2)CC1,–,–,–,–,–,?
NNC(=O)c1nnsc1-c1csnn1,–,–,79µM,–,·,·
CCn1c(=O)n(CC)c2cc(N3CCCC3)c(NC(=O)c3c(F)cccc3F)cc21,·,–,–,–,?,?
O=C(O)c1ccc(N2C(=O)c3cccc4cccc(c34)C2=O)cc1,–,–,–,–,–,·
O=C(c1cc(C2CC2)nn1-c1ccccc1)N1CCN(Cc2ccccc2)CC1,–,–,·,·,·,·
COc1ccc(N2CCN(C(=O)COc3ccccc3)CC2)cc1,–,–,–,–,–,44.7µM
S=C(c1ccc2c(c1)OCO2)N1CCCCCC1,–,–,–,–,–,50µM
O=C(Nc1ccc(Cl)cc1Cl)c1ccc(Br)o1,–,–,–,–,–,–
CC/C(=N\NC(=S)Nc1ccc(OC)cc1)c1ccc(OC(F)F)cc1,–,–,?,?,?,40µM
N#CCCSc1ccccc1NC(=O)c1cc(=O)c2ccccc2o1,·,–,–,–,–,20µM
Cc1onc(-c2ccccc2Cl)c1C(=O)O/N=C(\N)c1ccccc1,–,–,–,–,–,–
COc1ccc(NC(=O)CC2C(=O)N(c3ccc(OC)cc3)C(=O)N2C(C)C)cc1 (centres undefined),–,–,–,–,?,56.2µM
Cn1cnc(S(=O)(=O)Nc2cc(-c3ccc(Cl)cc3)nn2C)c1,–,–,–,–,–,50µM
CC(C)c1nn2c(=O)cc(COC(=O)c3ccc(NC(=O)c4ccccc4Cl)cc3)nc2s1,·,·,–,–,–,–
O=C(O)c1cccc2cccc(-c3c4ccc(=O)c(O)c-4oc4c(O)c(O)ccc34)c12,–,-76,0.79µM,?,·,·
SMILES,CtBP-E1A blk,Six1-Eya2 blk,JMJD2A Tudor inh,HP1b binding inh,BAZ2B inh,G9a block
Cn1c2ccccc2c2c(C(=O)N3CCN(c4cccc(Cl)c4)CC3)cn(C3CCCCC3)c(=O)c21,·,·,–,–,–,–
Cc1ccc(C(=O)NC(=S)NNC(=O)c2cccc([N+](=O)[O-])c2)cc1,·,–,–,–,–,·
Cc1cc(C)c(NC(=O)CSc2ncc(S(=O)(=O)c3ccc(C(C)(C)C)cc3)c(=O)[nH]2)c(C)c1,·,·,–,–,–,–
CCOc1ccc(NC(=O)NC(C)c2c(-n3cccc3)sc3c2CCN(CC)C3)cc1 (centres undefined),·,·,?,–,?,?
COCCNC(=O)c1ccc2c(=O)n(Cc3ccco3)c(SCC(=O)Nc3ccc(OC)cc3OC)nc2c1,–,–,56µM,–,–,–
O=c1[nH]c2ccc(NC(=S)Nc3ccc(Cl)cc3Cl)cc2[nH]1,–,–,–,–,–,–
CC(/C=C1\SC(=S)N(NC(=O)c2cccc(O)c2)C1=O)=C\c1ccccc1,–,?,22µM,?,11µM,8.9µM
O=C(C1=C(O)C(=O)N(CCCN2CCOCC2)C1c1ccccn1)c1cccs1 (centres undefined),·,·,·,·,–,–
COc1ccc(CN2CCCC(CO)(Cc3cccc(Cl)c3)C2)cc1OC (centres undefined),–,–,–,–,–,–
Cc1nn(CC(=O)NCc2ccc(N(C)C)cc2)c(=O)c2nn(-c3ccccc3)c(C)c12,·,·,–,–,–,?
O=C(CNC(=O)c1cc2c(n(-c3ccccc3)c1=O)CCCC2=O)c1ccccc1,–,–,–,–,–,·
CCOC(=O)CSc1n[nH]c(-c2cccnc2)n1,–,–,–,–,–,–
CCOC(=O)N1CCN(C(=O)/C(=C/c2ccc(OC)c(OC)c2)NC(=O)c2ccccc2)CC1,–,–,–,–,–,–[0.501 µM]
COc1ccc(C2/C(=C(/O)c3ccccc3)C(=O)C(=O)N2CO)cc1 (centres undefined),–,–,–,–,–,?
CC1CCCCC1NC(=O)CCCCCn1c(=S)[nH]c2ccsc2c1=O (centres undefined),·,–,–,–,–,28µM
CNc1sc(C(=O)c2cccs2)c(N)c1-c1nc2ccccc2s1,?,?,50µM,–,–,?
CCN(CC)CCn1c2ccccc2c2cnc(N)c(C#N)c21,–,–,–,–,–,35.5µM
COCCCNC(=S)N/N=C/c1cccc(OC)c1O,-92.4,-89.8,?,–,6.31µM,·
CCOC(=O)C1CCN(C(=O)CCc2ccccc2)CC1,–,–,–[11.4 µM],–,–,–[12.7 µM]
CC1CCN(CC(=O)Nc2ccc(S(=O)(=O)N3CCC(C)CC3)cc2)CC1,–,–,0.79µM,?,?,·
Cn1c2ccccc2c2nnc(SCC(=O)Nc3cccc(O)c3)nc21,·,–,–,–,–,70.8µM
Cc1ccc(-c2nnn(CC(=O)NCC3CC3)n2)o1,–,–,–,–,–,–
CCCc1nc2ccccc2n2c(-c3ccccc3)c3c(=O)n(C)c(=O)n(C)c3c12,·,·,–,–,–,–
Cc1ccc(NC(=O)CCC(=O)OCc2ccc(Br)cc2)cc1,–,–,79µM,–,–,–
